# According to PubChem BioAssay:
# For part of these data: Potency and affinity values are given separately. The source made the active and inactive calls.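 Rule for the calls, unless noted: active = fitted half-maximal concentration within 10 nM to 100 µM, steepness 0.5 to 2, significant signal drop, low assay interference; inactive = the rest.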
# How the values were obtained:
# [1] = target: Cell division control protein 42 homolog (Homo sapiens) (UniProt P60953); experiment: inhibition of fluorescent GTP binding to constitutively active Cdc42 – biochemical, multiplex bead flow cytometry, Bodipy-FL-GTP, dose response (AID 1333;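 active = fitted half-maximal concentration within the tested dose range, moderate curve steepness, a statistically real signal drop, and little compound fluorescence or tag-binding interference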)
# Cell division control protein 42 homolog (Homo sapiens), sequence (P60953 whole entry, looked up): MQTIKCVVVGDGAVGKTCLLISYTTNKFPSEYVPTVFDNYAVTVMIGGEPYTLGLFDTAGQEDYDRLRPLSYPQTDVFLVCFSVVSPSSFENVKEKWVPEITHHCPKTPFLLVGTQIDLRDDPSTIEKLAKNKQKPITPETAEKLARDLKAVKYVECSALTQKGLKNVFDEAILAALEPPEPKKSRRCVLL
# [2] = target: Cell division control protein 42 homolog (Homo sapiens) (UniProt P60953); experiment: inhibition of fluorescent GTP binding to wildtype Cdc42 – biochemical, multiplex bead flow cytometry, Bodipy-FL-GTP, dose response (AID 1334;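 active = fitted half-maximal concentration within the tested range, moderate curve steepness, significant signal drop, and little compound fluorescence or bead-linkage interference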); conditions: bead-based flow cytometry, Bodipy-FL-GTP binding to GST-Cdc42; at 100 µM (top of the series) unless noted
# [3] = target: GTPase HRas (Homo sapiens) (UniProt P01112); experiment: Ras wt fluorescent GTP loading blockade – biochemical, wildtype, multiplex bead flow cytometry, dose response (AID 1335); conditions: bead-based flow cytometry, Bodipy-GTP binding to GST-Ras; at 100 µM (top of the series) unless noted
# GTPase HRas (Homo sapiens), sequence (P01112 whole entry, looked up): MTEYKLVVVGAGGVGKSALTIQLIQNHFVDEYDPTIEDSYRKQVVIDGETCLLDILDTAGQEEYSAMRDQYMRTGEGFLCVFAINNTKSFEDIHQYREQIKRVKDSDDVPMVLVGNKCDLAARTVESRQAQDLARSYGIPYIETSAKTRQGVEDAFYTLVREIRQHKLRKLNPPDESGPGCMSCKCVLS
# [4] = system: Ras-related protein Rab-7a (dog), GTP binding; experiment: blockers of fluorescent GTP binding to Rab7 – biochemical, wildtype, multiplex bead flow cytometry, dose response (AID 1336; call rule not given here)
# [5] = target: Ras-related C3 botulinum toxin substrate 1 (Homo sapiens) (UniProt P63000); experiment: inhibition of wildtype Rac1 nucleotide loading – biochemical, multiplex bead flow cytometry, dose response (AID 1340;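 active = dose curve with midpoint inside tested range, moderate steepness, plateau gap beyond fit error, low compound glow and bead-link interference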); conditions: GST-Rac1 beads, Bodipy-FL-GTP binding; at 100 µM (top of the series) unless noted
# [6] = target: GTPase HRas (Homo sapiens) (UniProt P01112); experiment: blockade of GTP loading onto mutant Ras – biochemical, activated mutant, multiplex bead flow cytometry, dose response (AID 1341;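 active = dose-response curve with midpoint inside the tested range, moderate steepness, significant amplitude and little compound fluorescence or bead-attachment interference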;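 note: GST-tagged constitutively activated Ras mutant immobilized on beads and multiplexed with other GTPases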)
Compound,outcome [1],"fluorescence, percent of control (lower = inhibition) [2] [%]","GTP binding, percent of control [3] [%]",outcome [4],"GTP binding signal, raw median fluorescence (lower = inhibition) (MCF (arbitrary fluorescence units)) [5]",outcome [6]
CO/N=C/NC(=O)NOCc1ncc(C(F)(F)F)cc1Cl,inactive,38.1,86.2,inactive,295,inactive
COc1ccc(-c2csc(NC(=O)Cc3cccc4ccccc34)c2C(=O)O)cc1,inactive,27.2,66.7,inactive,187,inactive
Nc1nn2c(-c3ccccc3)cc(=O)[nH]c2c1N=Nc1ccc(O)cc1,inactive,33.3,75.4,inactive,188,inactive
N#C/C(=C/c1ccc(-c2ccccc2)o1)c1nc(-c2cccs2)cs1,inactive,96.4,107,inactive,228,inactive
O=C(Nc1nc(-c2ccc(S(=O)(=O)N3CCCC3)cc2)cs1)c1cccs1,inactive,83.9,135,inactive,164,inactive
Cc1cccc(OCCn2c(SCCC(=O)O)nc3ccccc32)c1,inactive,58,85.4,inactive,28.9,inactive
Cc1ccc(NCC(=O)c2ccccc2)cc1Cl,inactive,36.3,80.6,inactive,256,inactive
O=C(O)c1cc2ccccc2nc1OCCc1ccccc1,inactive,55.8,222,inactive,50.3,inactive
COc1ccc2nc(C)cc(SCC(=O)N/N=C/c3ccc(O)c(O)c3)c2c1,inactive,35,75.8,inactive,164,inactive
O=C(O)Cn1cc(C(=O)C2CCCCC2)c2ccccc21,inactive,59.5,88.6,inactive,32,inactive
O=C(O)c1cccnc1SCc1ccc([N+](=O)[O-])cc1,inactive,71.2,92,inactive,45.6,inactive
O=C(N/N=C/c1ccc(-c2ccccc2[N+](=O)[O-])o1)c1cncc(Br)c1,inactive,44.2,55.2,inactive,150,inactive
O=C(C#Cc1ccc(-c2ccccc2)cc1)c1ccc([N+](=O)[O-])cc1,inactive,44.5,196,inactive,51.8,inactive
Cc1cc(C)n2nc(C(=O)Nc3ccc(S(=O)(=O)N4CCCC4)cc3)nc2n1,inactive,37,82.5,inactive,257,inactive
Cc1ccc(N=Nc2c(N)[nH]n3c(=O)cc(-c4ccccc4)nc23)cc1,inactive,64.1,125,inactive,118,inactive
O=c1c2c(-c3ccccc3)csc2nc2c3ccccc3c(NCCN3CCOCC3)nn12,inactive,32.1,66.4,inactive,168,inactive
COc1ccccc1-n1cc([C@@H]2C[C@H]3CN(c4ccccc4)C(=O)[C@]34CCCN24)cn1,inactive,71.8,119,inactive,293,inactive
CC(=O)OC(C(=O)NC1CCCCC1)c1ccc(Cl)cc1 (stereo not given),inactive,34.5,82.1,inactive,240,inactive
OC(c1ccc(OCc2ccccc2)cc1)c1nnc(-c2ccccc2)o1 (stereo not given),inactive,92.3,177,inactive,173,inactive
CC(C)(C)OC(=O)N[C@@H](Cc1ccccc1)c1nnc(S(=O)(=O)Cc2cccc(F)c2)o1,inactive,33,77,inactive,260,inactive

Compound,outcome [1],"fluorescence, percent of control (lower = inhibition) [2] [%]","GTP binding, percent of control [3] [%]",outcome [4],"GTP binding signal, raw median fluorescence (lower = inhibition) (MCF (arbitrary fluorescence units)) [5]",outcome [6]
O=C(O)c1ccc(COc2cccc(Cl)c2)o1,inactive,60.1,87,inactive,32.8,inactive
Cc1ccc(-n2c(=O)cc(N3CCN(C(=O)c4ccco4)CC3)[nH]c2=O)cc1,inactive,36.6,81.3,inactive,286,inactive
Cc1nc(-c2ccccc2)sc1C(=O)NN,inactive,39.4,82.3,inactive,248,inactive
O=S(=O)(Cc1ccccc1)c1ccccc1-c1nnc(-c2ccccc2)o1,inactive,89.9,166,inactive,188,inactive
Cc1cc(C)n2nc(SCCOc3ccccc3F)nc2n1,inactive,34.1,72.5,inactive,144,inactive
COc1cc(/C=C2/C(C)=C(C#N)c3nc(N)c(C#N)c(C)c32)ccc1OCC(=O)O,inactive,25.9,62,inactive,161,inactive
COc1ccc(CNC(=O)C2CC(=O)N(c3ccc(OCC(=O)N4C(C)CCCC4C)cc3)C2)cc1 (stereo not given),inactive,106,177,inactive,183,inactive
O=C(CN1C(=O)C2C3c4ccccc4C(c4ccccc43)C2C1=O)Nc1cccc(C(=O)O)c1 (stereo not given),inactive,46.1,58.8,inactive,165,inactive
O=C(O)c1cc(C(=O)O)cc(-c2ccc(/C=c3/sc4nc5ccccc5n4c3=O)o2)c1,inactive,30,72.3,inactive,185,inactive
CCCc1nc2oc3c(=O)[nH]cnc3c2c2c1CCCC2,inactive,35.5,79.1,inactive,193,inactive
Cc1ccc(Sc2ncccc2C(=O)O)c(C)c1,inactive,78,78.1,inactive,309,inactive
COc1ccc(S(=O)(=O)Cc2ccc(C(=O)N3CCN(c4cccc(C)c4C)CC3)o2)cc1,inactive,41.5,62.1,inactive,171,inactive
Cc1ccc(S(=O)(=O)N(C)C)cc1NC(=O)COC(=O)c1ccc(Cl)cc1,inactive,39.2,86,inactive,265,inactive
C=CCn1c(-c2csc(-c3ccc(Cl)cc3)n2)n[nH]c1=S,inactive,40.8,89.3,inactive,262,inactive
COc1ccccc1OCCSc1nc2ccccc2n1CC(=O)O,inactive,62.3,87.1,inactive,33.6,inactive
Cc1nnc(SCCN2CCOCC2)c2nn(-c3ccccc3F)c(C)c12,inactive,48.5,61.1,inactive,196,inactive
N#CCc1c(C#N)c(N)nc(N2CCN(C=O)CC2)c1C#N,inactive,33.7,75.4,inactive,170,inactive
Cc1ccc(Nc2ncccc2C(=O)O)cc1,inactive,58.7,85.1,inactive,31.3,inactive
O=C(COc1ccccc1-c1ccccc1)N/N=C/c1ccncc1,inactive,33.3,77.4,inactive,247,inactive
Cc1ccc(Nc2c(F)c(F)c(F)c(F)c2C(=O)O)c(C)c1,inactive,92.8,109,inactive,75.2,inactive

Compound,outcome [1],"fluorescence, percent of control (lower = inhibition) [2] [%]","GTP binding, percent of control [3] [%]",outcome [4],"GTP binding signal, raw median fluorescence (lower = inhibition) (MCF (arbitrary fluorescence units)) [5]",outcome [6]
C=CCc1ccccc1OCc1cccc(C(=O)O)c1,inactive,78.7,99.3,inactive,56.1,inactive
Cc1cccc(CNCc2sc(C(=O)O)cc2C)c1,inactive,54.2,77.2,inactive,31.9,inactive
COc1ccc(C(=O)Nn2c(SCC(=O)c3ccccc3)nc3ccccc3c2=O)cc1,inactive,71.5,119,inactive,135,inactive
O=C(COC(=O)C12CC3CC(CC(C3)C1)C2)Nc1nc2c(F)c(F)c(F)cc2s1,inactive,44.1,68.1,inactive,0,inactive
CCOc1ccc(-n2c(-c3ccco3)n[nH]c2=S)cc1,inactive,56.1,112,inactive,107,inactive
COCCOC(=O)c1c(C)oc2ccc(OC(=O)c3ccc4c(c3)OCO4)cc12,inactive,31.7,83.9,inactive,262,inactive
COc1ccc(/C=N/NC(=O)c2cccnc2)cc1Cn1nc([N+](=O)[O-])c(Br)c1C,inactive,31.2,67,inactive,153,inactive
CCOC(=O)Cn1nnnc1C(CC)N(Cc1ccccc1)Cc1cc2cc(C)ccc2[nH]c1=O (stereo not given),inactive,83.7,155,inactive,182,inactive
Cc1cc(NS(=O)(=O)c2ccc(Nc3nc(-c4sc(N)nc4C)cs3)cc2)no1,inactive,23.8,58.3,inactive,122,inactive
N#C/C(=C\c1ccccc1)c1nc2ncccc2[nH]1,inactive,36.8,82.5,inactive,276,inactive
Cc1ccc(CS(=O)(=O)c2ccccc2-c2nnc(-c3ccc(Cl)cc3)o2)cc1,inactive,88.2,156,inactive,181,inactive
O=C(Nc1ccc(N2CCOCC2)c(Cl)c1)c1ncn[nH]1,inactive,104,203,inactive,241,inactive
CCOC(=O)N1CCC(NC(=O)c2ccc3nc4ccccc4c(=O)n3c2)CC1,inactive,97.6,122,inactive,152,inactive
Cc1ccccc1/C=C1\SC(=S)N(/N=C/c2cc([N+](=O)[O-])ccc2O)C1=O,inactive,34.1,81.2,inactive,228,inactive
Cc1cccc(OCCSc2nc3ccccc3n2CC(=O)O)c1C,inactive,58.6,87.7,inactive,30.5,inactive
CCN(CC)c1ccc(/C=c2\sc3nnc(-c4ccccc4Cl)n3c2=O)cc1,inactive,117,128,inactive,225,inactive
COc1ccc(C2=Nn3c(nnc3-c3ccco3)SC2)cc1OC,inactive,69.9,137,inactive,146,inactive
CCOC(=O)c1sc(NC(=O)CSc2nnc(Cc3ccccc3)o2)c(C#N)c1C,inactive,36.5,56.1,inactive,118,inactive
COc1ccccc1OCCn1cc(C(=O)O)c2cc(C)ccc21,inactive,62.1,212,inactive,57.3,inactive
S=C(Nc1ccc(Oc2ccccc2)cc1)NC1CCCCCC1,inactive,28,87.3,inactive,300,inactive
